# In the library only some 1.7% were active in any assay of this set; here they are far more common.
# SSB-PriA inh – blocks PriA binding to SSB C-terminal tail | AlphaScreen SSBct-PriA binding, biotinylated peptide | inhibition, % at 33 µM | 430,000 tested, 0.6% active | AID 1272365; in the data active means inhibition mostly above about 37%, no sharp cut-off; inactive means mostly below about 20%
# PfHsp40 rescue – compounds rescuing yeast from Plasmodium falciparum HSP40 toxicity. 340,000 tested, 0.68% active. growth rescue, % at 12.5 µM. S. cerevisiae expressing PfHsp40, growth rescue, ATP luminescence. AID 504582; in the data active means growth rescue above about 28%, passing the limit was not always enough; inconclusive means no clear call, values can overlap the other calls;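 further: yeast W303a lacking pdr1 and pdr3 grown in galactose medium; growth measured after three days at 30 °C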
# BJeLR viability – BJeLR cell viability loss | BJeLR (HRASV12) viability, CellTiter-Glo ATP luminescence, 48 h | inhibition, % (concentration not given with the values) | 300,000 tested, 0.17% active | AID 1554; in the data active means inhibition above about 50%; inconclusive means no clear call, values can overlap the other calls
# Y pestis TopoI – blocks Yersinia pestis topoisomerase I activity; Y. pestis Topo-I cleavage product accumulation, plate reader; activity, % at 10 µM; 360,000 tested, 0.064% active; AID 504884; in the data active means activity above about 50%, passing the limit was not always enough; inconclusive means no clear call, values can overlap the other calls
# PrP UTR inh – inhibition of PrP 5' UTR reporter expression; cell-based PrP 5' UTR mRNA reporter, plate reader; inhibition, % (no concentration beside the values); 340,000 tested, 0.35% active; AID 488862; in the data active means inhibition above about 52%
# PrPC surface inh – cell surface PrPC inhibition, primary TR-FRET screen; P04156; TR-FRET read-out; inhibition, % at 13.8 µM; 370,000 tested, 0.43% active; AID 720596; in the data active means inhibition above about 24%
# A number is an active result; – = inactive; ? = inconclusive; · = no result shown; ! = a repeat was not active.
SMILES,SSB-PriA inh,PfHsp40 rescue,BJeLR viability,Y pestis TopoI,PrP UTR inh,PrPC surface inh
COc1cc(OC)c(OC)cc1CCC(C)NCCC(c1ccccc1)c1ccccc1 (stereo not drawn),41.6,–,–,–,–,–
CC(C)(C)OC(=O)NCC(=O)Oc1cc2oc(=O)cc(-c3ccccc3)c2cc1Cl,–,–,–,–,–,–
COc1cccc(CNC(=O)C2CCCN(S(=O)(=O)c3cccc4nonc34)C2)c1 (stereo not drawn),–,38.1,–,–,–,–
O=C(Nc1cccc(Cl)c1)N1CCc2ccccc2C1,–,44.1,–,–,–,–
COc1ccc(S(=O)(=O)C2CCN(C(=O)CSCc3ccccc3)CC2)cc1,–,·,·,·,·,·
O=C(CSC1=NNC(c2ccccn2)S1)Nc1ccccc1 (stereo not drawn),87.3,?,–,–,–,–
N#C/C(=C(/O)CCl)c1nnc2n1CCCCC2,–,–,–,–,–,–
COc1cc2c(c(OC)c1OC)-c1ccc(OC)c(=O)cc1C(NC(=O)c1ccccc1)CC2 (stereo not drawn),–,–,·,–,–,–
O=[N+]([O-])c1cc(C(F)(F)F)cc([N+](=O)[O-])c1Sc1cccc2cccnc12,56.0,·,·,·,·,·
CCCNC(=O)NCCn1nc(-c2ccncc2)cc1C,–,·,·,·,·,·
COc1cccc(NC(=O)n2ncc3c(C)cccc32)c1,–,–,54,–,–,–
CO[C@@H](CNC(=O)Cc1c(C)noc1C)c1ccc(Cl)s1,–,·,·,·,·,·
CC(C)CCN1C(=O)C(C)(C)COc2ccc(NC(=O)CN3C(=O)c4ccccc4C3=O)cc21,–,·,·,·,·,·
Cc1ccccc1Oc1ccc(S(=O)(=O)Nc2ccccc2F)cc1,–,·,·,·,·,·
OCc1ccnc(-c2ccccn2)n1,89.0,·,·,·,·,·
O=Cc1cnc(-c2ccccn2)nc1,106.0,·,·,·,·,·
Cc1cc(NCCCn2ccnc2)n2ncc(-c3ccc(Cl)cc3)c2n1,43,–,–,–,–,–
Cc1cccc(C(=O)N[C@H](C(=O)Nc2ncc(C)s2)C(C)C)c1,–,–,–,–,–,41.0
CC1CCC(C(C)C)C(OC(=O)Cn2c(COc3ccccc3)[n+](C)c3ccccc32)C1 (stereo not drawn),–,–,–,–,–,–
CCN(CC)CCN(C(=O)c1ccc2c(c1)CCCC2)c1nc2ccc(OC)cc2s1,46!,–,–,–,–,–
Cc1nc(-c2cccnc2)sc1C(=O)NCCn1nc(-n2cncn2)ccc1=O,–,·,·,·,·,·
COC(=O)COc1ccccc1C(N)=O,–,–,–,–,–,–
COc1ccc([N+](=O)[O-])cc1NC(=O)COC(=O)c1ccccc1C(=O)c1ccccc1,–,–,–,–,–,–
C[C@](O)(CNC(=O)CCSc1ccccc1)c1cc2ccccc2s1,–,·,·,·,·,·
Cc1ccc(S(=O)(=O)N2CCc3ccc(NC(=O)c4ccc5c(c4)OCO5)cc3C2)cc1,–,·,·,·,·,·
SMILES,SSB-PriA inh,PfHsp40 rescue,BJeLR viability,Y pestis TopoI,PrP UTR inh,PrPC surface inh
COc1ccc(/C=C/c2nc3ccccc3n2C)cc1,–,–,79.6,–,–,–
Cc1ccc(-c2csc(NC(=O)c3ccccc3F)c2C(=O)O)cc1,–,33.9,–,–,–,–
Cc1ccc(N2CC(NC(=O)N3CCn4cccc4C3c3ccccc3F)CC2=O)cc1 (stereo not drawn),–,·,·,·,·,·
O=C(c1ccc(-n2cccc2)cc1)N1CCN(Cc2csc(-c3ccccc3)n2)CC1,29.0,·,·,·,·,·
O=[N+]([O-])c1ccc(C[n+]2cccc3ccc4cccnc4c32)cc1,90,–,–,–,–,–
CCN(CC)c1ccc(/C=N/Nc2ccc(C)cc2)c(O)c1,·,–,·,–,–,25.2
COc1ccc(N2C(=O)C(Cl)=C(Nc3ccccc3O)C2=O)cc1,–,82,–,–,–,–
CCC(C)Sc1cccc(-c2nc3cnccn3c2NC2CCCCC2)c1 (stereo not drawn),–,40.0,·,–,–,–
O=C(NC1CCCCC1)C(c1cccnc1)N(C(=O)CCl)c1ccc(F)cc1 (stereo not drawn),–,–,–,–,–,–
O=C(CSc1ccc(-c2ccccn2)nn1)NC1CCCC1,–,221,–,–,–,–
Cc1ccc2c(c1)N(C)C(=O)c1cc(NC(=O)c3ccccc3Br)ccc1O2,–,·,·,·,·,·
CCN(CC)c1ccc(NC(=S)NC(=O)C2CCC2)cc1,55,–,–,–,–,–
Nc1nc(CCl)nc(N(c2ccccc2)c2ccccc2)n1,–,·,65,–,·,–
O=c1c2ccccc2oc2ccccc12,·,·,·,–,·,–
COc1ccc(S(=O)(=O)N(C(=O)c2ccncc2)c2ccc(OC(=O)c3ccncc3)cc2)cc1,–,515.1,–,–,–,–
COc1ccc(OC)c2sc(N(CCCN3CCOCC3)C(=O)c3ccccc3SC)nc12,28,·,·,·,·,·
COC1(CNC(=O)Nc2ccc(C(F)(F)F)cc2)CCSC1 (stereo not drawn),–,·,·,·,·,·
CCOC(=O)C(=CNCC(=O)O)C(=O)OCC,–,–,–,–,–,–
Cc1cc(=O)n(CCNC(=O)c2ccccc2Cl)cn1,–,·,·,·,·,·
Cn1cc(CC(=O)N2CCCCC2c2cc(C(N)=O)n[nH]2)c2ccccc21 (stereo not drawn),–,·,·,·,·,·
CCCN1CCCc2cc(CCNC(=O)c3ccccc3Cl)ccc21,53.0,·,·,·,·,·
CCCc1ccc(Oc2cn[nH]c2-c2ccc(O)cc2O)cc1,–,181.5,·,–,–,–
CCCN1CCCc2cc(CCNS(=O)(=O)c3cc(CC)ccc3OC)ccc21,66,·,·,·,·,·
CC1Oc2ccccc2OC1C(=O)Nc1cnn(C2CCOCC2)c1 (stereo not drawn),–,·,·,·,·,·
Cc1ccc(OCC(O)CN2C(=O)NC(C)(C)C2=O)cc1 (stereo not drawn),–,53.0,–,–,–,–
SMILES,SSB-PriA inh,PfHsp40 rescue,BJeLR viability,Y pestis TopoI,PrP UTR inh,PrPC surface inh
Cc1cc(OC2CN(C(=O)CCn3cnc4ccccc4c3=O)C2)cc(=O)o1,–,·,·,·,·,·
CCCN1CCCc2cc(CCNC(=O)C(=O)Nc3ccc(OC)c(OC)c3)ccc21,–,·,·,·,·,·
O=C(Nc1nnc(S(=O)(=O)Cc2ccc(F)cc2)s1)c1ccccc1F,–,45.4,–,–,–,–
COC(=O)C1=C(C)NC(C)=C(C(=O)OC)C1c1ccc(-c2ccccc2F)o1,–,·,·,·,·,·
Cc1ccc(C(O)(C(=O)NNc2ccc3ccccc3n2)c2ccc(C)cc2)cc1,–,74.6!,–,–,–,–
CCOC(=O)N=Nc1c2ccccc2c2nc3no[nH]c3nc12,–,115.8,53.8,–,–,–
Clc1c(Cl)c(Cl)c2n[nH]nc2c1Cl,–,59.0,–,–,–,–
COCCCn1c(-c2ccc(OC)cc2)cc(C(=O)NC2CCCCCCC2)c1C,–,–,–,56,–,–
Cc1cc(N2CCCC2)nc(CNC(=O)c2ccco2)n1,–,·,·,·,·,·
O=[N+]([O-])c1ccccc1C=NN1CCN(c2ccccn2)CC1,38.9,·,·,·,·,·
CC1=CC(=O)C(C(C)C)=C/C1=C(\c1cc(C(C)C)c(O)cc1C)c1ccccc1S(=O)(=O)O,59.0,·,·,·,·,·
COc1ccc(N2CCN(C(=O)c3ccc(=O)n(Cc4ccc(F)cc4)n3)CC2)cc1,–,·,·,·,·,·
CN(C)CCCNc1cc(C(C)(C)C)nc2c(-c3ccc(Cl)cc3)cnn12,–,44,–,–,–,–
